Here are results for twelve molecules from PubChem BioAssay (NCATS).

Where “and” joins values, the source holds several entries; their conditions need not be identical. Identical values can stand only once. Records with an inconclusive call do not appear. Calls of active or inactive are those of the source. Calls follow the shape of the full dose curve.

This assay in a line: qHTS Assay for Lipid Storage Modulators (AID 1519). As to activity change, negative = inhibition: % is scaled to controls: 0 for no effect and ±100 for the full control effect. The note with it: Drosophila S3 cells, BODIPY lipid droplet/cell ratio, laser cytometry, cells loaded with oleic acid. From the text:
NIH Molecular Libraries Probe Production Centers Network [MLPCN]
NIH Chemical Genomics Center [NCGC]
Assay Submitter (PI): Beller, Mathias; Max-Planck-Institut fur Biophysikalische Chemie
NCGC Assay Overview: Storing lipids as a reservoir for energy or the anabolism of elementary metabolites is a common feature of probably all cells and is conserved from bacteria to humans. The universal cellular lipid storage organelle is the so-called lipid storage droplet (LD). Although ubiquitous, LDs share a simple structure composed of a hydrophobic core that harbors the storage lipids, which is shielded by a droplet-specific phospholipid monolayer to which proteins are attached. The current model of LD biogenesis involves an incorporation of the lipid core into the membrane leaflets of the endoplasmic reticulum (ER) followed by a subsequent budding-like maturation of a LD, which ultimately pinches off. Once released, LD volume can increase by localized lipogenesis or fusion of existing droplets. Storage lipids are re-mobilized enzymatically by lipase activity. Lipase regulation in the adipocyte is heavily studied and involves multiple components including catecholamine signaling, the LD-associated proteins Perilipin and comparative gene identification-58 (CGI-58) and at least two lipases named hormone sensitive lipase (HSL) and adipocyte triglyceride lipase (ATGL). LD regulation outside of the adipocyte is poorly understood and only few components are known. However, there is an urgent need to learn more about ectopic fat depots as mislocalized storage of lipids, for example in the liver or muscle, is an eminent health problem associated with insulin resistance or the metabolic syndrome. We developed a laser-scanning cytometer assay to enable 1,536-well screening and combined the results of the small molecules screen with an RNAi database based on lipid storage.
NCGC Assay Protocol Summary:
We dispensed 4 uL of cells at 1.25 x 10^6 cells/mL into LoBase Aurora COC 1,536-well plates (black walled, clear bottom) with a bottle-valve solenoid-based dispenser (Aurora) to obtain 5,000 cells/well. Triacsin C (Sigma-Aldrich T-4540), an inhibitor of long-chain fatty acyl CoA synthetase that blocks synthesis of triglycerides, was used as a positive control for lipid under-storage. A total of 23 nL of compound solution of different concentrations were transferred to the assay plates using a Kalypsys pin tool equipped with a 1,536-pin array containing 10-nL slotted pins (FP1S10, 0.457-mm diameter, 50.8 mm long; V&P Scientific). One microliter of oleic acid (400 uM) was added, and the plate was lidded with stainless steel rubber gasket lined lids containing pinholes. […] Fluorescence was detected by excitation of the fluorophores with a 488-nm laser on an Acumen Explorer (TTP Lab Tech). The total intensity in channel 1 (500-530 nm) reflected lipid droplet accumulation. […] The ratio of the total intensity in PMT channel 1 over total intensity of channel 3 was also calculated. Percent activity was computed relative to an internal control (100% inhibited lipid droplet deposition due to the presence of 20 uM Triacsin C), which was added to 32 wells/plate.
(In qHTS, concentration-response curves come from the screen itself.)

Setting [1] is: measured here: cell count channel max response.
[2] abbreviates: measured here: lipid channel max response.

`CCOc1ccc2ccccc2c1C(=O)N[C@@H]1C(=O)N2[C@@H]1SC(C)(C)[C@@H]2C(=O)O`: the activity change, negative = inhibition (at 25.7 µM (top of the series)) is -0.855% (inactive). The max response reads like this: under setting [1], -15.7%; under setting [2], -15.1%.

Consider `Cc1cc2c(cc1S(N)(=O)=O)S(=O)(=O)CCC2`, for which the activity change, negative = inhibition (at 25.7 µM (top of the series)) is -2.69% (inactive). Further, the max response by setting is: under setting [1], 5.71%; under setting [2], 1.67%.

As for `CCN(CC)CCNC(=O)c1cc(Cl)c(N)cc1OC`, the activity change, negative = inhibition by setting is: (at 25.7 µM (top of the series)) -0.223% (inactive); (at 57.5 µM (top of the series)) 6.86% (inactive). The max response reads like this: under setting [1], -7.61% and 4.16%; under setting [2], -6.48% and 12.9%.

For the molecule `CNCCCC1c2ccccc2C=Cc2ccccc21`, the activity change, negative = inhibition (at 25.7 µM (top of the series)) was -5.19% (inactive) and the activity change, negative = inhibition (at 57.5 µM (top of the series)) was 0.497% (inactive). The max response was -11.5% and -13.6% under setting [1]; -15.9% under setting [2].

As to `Cn1cc[nH]c1=S`, the activity change, negative = inhibition runs as follows: (at 25.7 µM (top of the series)) -0.635% (inactive); (at 57.5 µM (top of the series)) 4.03% (inactive). Moreover, the max response under setting [1] is -10.4% and 8.98%; the max response under setting [2] was -9.93% and 13%.

Regarding `CN(C)CCCN1c2ccccc2Sc2ccc(Cl)cc21`, the activity change, negative = inhibition runs as follows: (at 25.7 µM (top of the series)) -3.35% (inactive); (at 57.5 µM (top of the series)) 10.9% (inactive). Besides, the max response is -15.1% and 7.95% under setting [1]; -17.6% and 24.6% under setting [2].

Consider `c1ccc(CN(CC2=NCCN2)c2ccccc2)cc1`, for which the activity change, negative = inhibition by setting is: (at 25.7 µM (top of the series)) -2.49% (inactive); (at 57.5 µM (top of the series)) -1.31% (inactive). Besides, the max response by setting is: under setting [1], 2.23% and 6.19%; under setting [2], -3.05% and 6.55%.

Turning to `CC(=O)c1ccc2c(c1)N(CCCN(C)C)c1ccccc1S2`, the activity change, negative = inhibition (at 25.7 µM (top of the series)) was -1.98% (inactive). Besides, the max response is 0.996% under setting [1] and -1.83% under setting [2].

Consider `Nc1cc(=O)[nH]c(N)n1`, for which the activity change, negative = inhibition (at 57.5 µM (top of the series)) was 1.9% (inactive). Also, the max response is -3.41% under setting [1] and -1.88% under setting [2].

In the case of `CCCn1cnc2c1c(=O)n(CCCCC(C)=O)c(=O)n2C`, for the setting “at 57.5 µM (top of the series)”, the activity change, negative = inhibition was 0.49% (inactive). Also, the max response is 51.1% under setting [1] and 50.9% under setting [2].

As to `CSc1ccc2c(c1)C(N1CCN(C)CC1)Cc1ccccc1S2` (stereo unspecified), the activity change, negative = inhibition (at 57.5 µM (top of the series)) was 1.28% (inactive) and 0.609% (inactive). The max response is, setting by setting: under setting [1], 9.1% and -20.8%; under setting [2], 12.4% and -19.6%.

Regarding `NC1CCN(c2cccc(Cl)n2)CC1`, under “at 57.5 µM (top of the series)”, the activity change, negative = inhibition was 5.71% (inactive) and 0.974% (inactive). Further, the max response is -16.7% and 37.1% under setting [1]; -10.9% and 36.3% under setting [2].
